Bioassay records from PubChem.
A selection: hits, their analogues and other compounds. The true share with any hit is near 19%.
TDP1 cell CPT = DT40-hTDP1 cell growth loss with CPT; chicken DT40 Tdp1-/-;hTDP1 cells + 20 nM CPT, ATP luminescence, 48 h; Potency, µM (highest dose often 46.2 µM), for the others: top-dose activity change, negative = growth inhibition, actives largely listed as inhibitors; 420,000 compounds, 12% hits; further: potency means the concentration at half of the fitted maximal effect; on the % scale 0 is the no-effect control and ±100 the full control effect; nearly all actives have a fitted effect of over 55% in size
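Cell growth measured by CellTiter-Glo luminescence after a minimum 48 h, 37 C compound exposure with 20 nM CPT in Tdp1-knockout DT40 cells stably expressing hTDP1, seeded 400/well; qHTS titration format.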
HepG2 viability = HepG2 cytotoxicity, counter-screen for TGF-b inhibitors; 410,000 compounds, 0.76% hits; Potency, µM (top dose mostly 46.1 µM), inactives show at the highest dose activity change, negative = cytotoxicity, usual class: cytotoxic; HepG2 CAGA-GFP viability, ATP luminescence, 18 h; AID 588856; further: potency means the concentration at half of the fitted maximal effect
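HepG2 CAGA-GFP cells (1000/well, DMEM with 1% FBS) received compound, then TGF-beta at 500 pg/mL final, and were incubated 18 hours at 37 degrees C. Viability was read by CellTiter-Glo luminescence. Media-only wells were set as complete cell-killing and DMSO as no toxicity.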
IL1B secr inh = blocks inflammasome-driven IL-1 beta release | activity change, % at 57.5 µM | 360,000 compounds, 4.7% hits | THP-1 LPS/ATP IL-1B secretion, AlphaLISA, 16 h; hits give low values | AID 743279; in the data active means activity change below about -50%; inconclusive means mostly about -30% to -49%; further: on the % scale 0 is the no-effect control and ±100 the full control effect
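Secreted IL-1B measured by AlphaLISA bead assay after 16 h compound exposure of THP-1 cells; compounds (final up to 57.5 uM) added 1 h before LPS (250 ng/mL) and ATP (1.25 mM) stimulation; lower signal means less secretion.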
TDP1 cell noCPT = qHTS for Inhibitors of human tyrosyl-DNA phosphodiesterase 1 (TDP1): qHTS in cells in absence of CPT | DT40 Tdp1-/- hTDP1 cells, no CPT, ATP luminescence, 48 h | Potency, µM (highest dose often 46.2 µM), inactives show top-dose activity change, negative = growth inhibition, actives largely listed as inhibitors | 420,000 compounds, 15% hits; further: potency means the concentration at half of the fitted maximal effect; on the % scale 0 is the no-effect control and ±100 the full control effect; nearly all actives have a fitted effect of over 55% in size
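Cells were dispensed at 400 per well, compounds added by pin tool, plates incubated ≥48 hr at 37 °C, then CellTiter-Glo added for 30 min at room temperature before luminescence reading. Line: DT40 Tdp1-/- complemented with hTDP1; camptothecin omitted.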
ASM inhibitor = human S-ASM enzyme inhibition | placental ASM, HMU-PC fluorogenic substrate, 60 min | Potency, µM (titrated, usually from 57.5 µM), inactives show at the top dose activity change, negative = inhibition, actives largely listed as inhibitors | 340,000 compounds, 0.006% hits; further: potency means the concentration at half of the fitted maximal effect
Target sequence (P17405 47-631 limits assumed): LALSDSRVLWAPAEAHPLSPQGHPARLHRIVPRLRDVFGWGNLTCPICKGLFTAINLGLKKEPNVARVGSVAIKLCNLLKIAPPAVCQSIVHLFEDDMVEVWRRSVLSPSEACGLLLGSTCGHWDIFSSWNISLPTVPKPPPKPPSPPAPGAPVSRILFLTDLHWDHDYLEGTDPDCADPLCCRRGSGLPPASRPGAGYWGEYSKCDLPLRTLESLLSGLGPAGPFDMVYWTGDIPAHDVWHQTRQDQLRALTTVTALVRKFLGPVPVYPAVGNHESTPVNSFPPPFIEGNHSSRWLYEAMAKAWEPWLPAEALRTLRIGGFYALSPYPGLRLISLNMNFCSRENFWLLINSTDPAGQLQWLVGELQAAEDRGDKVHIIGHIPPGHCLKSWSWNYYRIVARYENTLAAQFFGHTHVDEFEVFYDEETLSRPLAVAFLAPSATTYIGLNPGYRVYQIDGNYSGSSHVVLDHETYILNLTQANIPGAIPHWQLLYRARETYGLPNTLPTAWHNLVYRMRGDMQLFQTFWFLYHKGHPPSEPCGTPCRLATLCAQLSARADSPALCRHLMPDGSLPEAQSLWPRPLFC
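Steps: dispense placental human ASM, pin compound, wait 10 min at room temperature, add HMU-PC0 substrate at 9 uM final, incubate 60 min at 37 °C, add stop solution raising pH to 10, read fluorescence.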
TGFb SMAD3 inh = blocks TGF-b signaling; HepG2 CAGA-GFP TGF-b/SMAD3 reporter, GFP fluorescence, 18 h; TGF-beta stimulated, 500 pg/mL final; Potency, µM (series often up to 46.1 µM), without a hit: at the top dose activity, negative = inhibition, most hits filed as inhibitors; 410,000 compounds, 1.2% hits; AID 588855; further: potency means the concentration at half of the fitted maximal effect; on the % scale 0 is the no-effect control and ±100 the full control effect; nearly all actives have a fitted effect of over 65% in size
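HEPG2 CAGA-GFP, 1000 cells/well; 2 h settle, 37 C; cpd via pin tool; TGF-b 500 pg/mL final; 18 h, 37 C; GFP imaging ex488/em500-530; %Activity normalised to -TGF-b and +DMSO controls; CRC fit, curve class.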
* hit, by the source's call; ! = a repeat was not active. Unless noted, the call rests on the fitted dose curve; in most records, active means well fitted curve in the direction sought with a large enough effect; inconclusive means small, poorly fitted or top-dose-only effect, or another doubt; inactive means no such curve, though single readings can be large; an effect the other way counts as inactive or inconclusive.

What do the screens show for `CCN(CC)CCn1c2c(c(SCC(=O)Nc3cc(OC)cc(OC)c3)nc1=O)CCC2`?
TDP1 cell CPT: -21%; HepG2 viability: -24%; IL1B secr inh: -17; TDP1 cell noCPT: -30%; ASM inhibitor: -2%; TGFb SMAD3 inh: 4%

Results for Cc1ccc(NC(=O)NCC2CCN(Cc3cccc(Cl)c3)CC2)c(Cl)c1 ?
TDP1 cell CPT: inconclusive; HepG2 viability: -16%; IL1B secr inh: -51*; TDP1 cell noCPT: -30%; ASM inhibitor: 1%; TGFb SMAD3 inh: -24%

What do the screens show for `Cc1ccc(-c2nc(NC(=O)CSc3ccc4ccccc4n3)ns2)cc1`?
TDP1 cell CPT: 15µM*!; HepG2 viability: 14%; IL1B secr inh: 10; TDP1 cell noCPT: inconclusive; ASM inhibitor: 0%; TGFb SMAD3 inh: 9%

What do the screens show for `CCOC(=O)C1(Cc2cccc(Cl)c2)CCCN(C(=O)c2ccc(COC)s2)C1` (stereo unspecified)?
TDP1 cell CPT: 23µM*; HepG2 viability: 1%; IL1B secr inh: inconclusive; TDP1 cell noCPT: 21µM*; ASM inhibitor: 2%; TGFb SMAD3 inh: -11%

What do the screens show for `COc1ccc2[nH]c(C(=O)N3CCNCC3)cc2c1OC`?
TDP1 cell CPT: 11%; HepG2 viability: -10%; IL1B secr inh: 12; TDP1 cell noCPT: -1%; ASM inhibitor: 3%; TGFb SMAD3 inh: 1%

How did O=C1NC2CCc3nc4ccccc4c(=O)n3C2=Nc2ccccc21 (stereo unspecified) do in these assays?
TDP1 cell CPT: 21%; HepG2 viability: -2%; IL1B secr inh: -12; TDP1 cell noCPT: 12%; ASM inhibitor: -3%; TGFb SMAD3 inh: 12%

How did Cc1ccc(S(=O)(=O)Nc2cc3c4c(c2)CCC(=O)N4CCC3)cc1 do in these assays?
TDP1 cell CPT: inconclusive; HepG2 viability: -14%; IL1B secr inh: 60; TDP1 cell noCPT: 21µM*; ASM inhibitor: 3%; TGFb SMAD3 inh: 6%

How did O=C(Nc1ccc(F)cc1)c1ccc2c(=O)n3c(nc2c1)CCCCC3 do in these assays?
TDP1 cell CPT: inconclusive; HepG2 viability: -19%; IL1B secr inh: -14; TDP1 cell noCPT: 16µM*; ASM inhibitor: -5%; TGFb SMAD3 inh: inconclusive

What do the screens show for `CN(Cc1ccccc1)CC(O)COc1ccc(CNCCOc2cccnc2)cc1` (stereo unspecified)?
TDP1 cell CPT: -11%; HepG2 viability: 1%; IL1B secr inh: 12; TDP1 cell noCPT: -12%; ASM inhibitor: -7%; TGFb SMAD3 inh: 1%

What do the screens show for `C/C(=N\NC(=O)c1nnn(-c2nonc2N)c1CN(C)c1ccccc1)c1ccccn1`?
TDP1 cell CPT: 4.6µM*; HepG2 viability: -23%; IL1B secr inh: 80; TDP1 cell noCPT: 4.6µM*; ASM inhibitor: -13%; TGFb SMAD3 inh: -15%

How did CCN(CC)CCN(C(=O)c1ccc(C(=O)c2ccccc2)cc1)c1nc2ccc(OC)cc2s1 do in these assays?
TDP1 cell CPT: 2%; HepG2 viability: -16%; IL1B secr inh: inconclusive; TDP1 cell noCPT: 7%; ASM inhibitor: -8%; TGFb SMAD3 inh: -8%

What do the screens show for `O=C(CN1C(=O)COc2ccc(S(=O)(=O)N3CCCC3)cc21)N1CCN(c2ccccc2F)CC1`?
HepG2 viability: 3%; TGFb SMAD3 inh: 3%

What do the screens show for `COCCNC(=O)C(c1ccco1)N(C(=O)Cn1nnc2ccccc21)c1cccc(C)c1C` (stereo unspecified)?
TDP1 cell CPT: -7%; HepG2 viability: 2%; IL1B secr inh: 2; TDP1 cell noCPT: inconclusive; ASM inhibitor: 2%; TGFb SMAD3 inh: -13%

What do the screens show for `O=C(c1cc(F)ccc1F)C1CCCN(C(=O)CCc2cnccn2)C1` (stereo unspecified)?
TDP1 cell CPT: -7%; HepG2 viability: 13%; IL1B secr inh: 16; TDP1 cell noCPT: -21%; ASM inhibitor: -1%; TGFb SMAD3 inh: 9%

Results for O=C(COc1ccccc1-c1ccccc1)NCCN1C(=O)S/C(=C\c2cccnc2)C1=O ?
TDP1 cell CPT: 16µM*; HepG2 viability: -18%; IL1B secr inh: -1; TDP1 cell noCPT: 16µM*; ASM inhibitor: -8%; TGFb SMAD3 inh: 0%

What do the screens show for `CCCCc1cc(=O)oc2c(CN3CCCC3)c(O)ccc12`?
TDP1 cell CPT: 5%; HepG2 viability: -1%; IL1B secr inh: 17; TDP1 cell noCPT: -12%; ASM inhibitor: inactive; TGFb SMAD3 inh: -8%

Results for O=C(CSc1nc2ccccc2c(=O)n1-c1ccccc1)N1CCc2ccccc2C1 ?
TDP1 cell CPT: 26µM*; HepG2 viability: -3%; IL1B secr inh: -16; TDP1 cell noCPT: 16µM*; ASM inhibitor: 1%; TGFb SMAD3 inh: inconclusive

How did Fc1ccc(-c2ccc3c(c2)C2CC3CCN2)cc1 (stereo unspecified) do in these assays?
TDP1 cell CPT: 18µM*; HepG2 viability: -33%; IL1B secr inh: 0; TDP1 cell noCPT: 23µM*; ASM inhibitor: 0%; TGFb SMAD3 inh: -29%

Results for CC(C)NC[C@@H](O)COc1ccc(CC(N)=O)cc1 ?
TDP1 cell CPT: -10%; HepG2 viability: 10%; IL1B secr inh: 1; TDP1 cell noCPT: 9%; ASM inhibitor: -5%; TGFb SMAD3 inh: -19%

How did CC(=O)c1cccc(Nc2ccc3cc(S(=O)(=O)N4CCCC4)ccc3n2)c1 do in these assays?
TDP1 cell CPT: inconclusive; HepG2 viability: -19%; TDP1 cell noCPT: inconclusive; TGFb SMAD3 inh: -32%

Results for O=C(CCN1C(=O)C2C3C=CC(C3)C2C1=O)N1CCN(c2ccccn2)CC1 (stereo unspecified) ?
TDP1 cell CPT: 2%; HepG2 viability: 0%; IL1B secr inh: -6; TDP1 cell noCPT: -18%; ASM inhibitor: 5%; TGFb SMAD3 inh: -3%

Results for O=C(/C=C/c1ccccc1O)c1ccc(Cl)cc1 ?
TDP1 cell CPT: 21µM*; HepG2 viability: 5%; IL1B secr inh: inconclusive; TDP1 cell noCPT: 23µM*; ASM inhibitor: -2%; TGFb SMAD3 inh: -6%

Results for COCCNCC(O)CON=C1c2ccccc2-c2ccccc21 (stereo unspecified) ?
TDP1 cell CPT: inconclusive; HepG2 viability: 0%; IL1B secr inh: -77*; TDP1 cell noCPT: inconclusive; ASM inhibitor: -2%; TGFb SMAD3 inh: -2%

What do the screens show for `Cc1ccc(-c2csc(NC(=O)c3ccc4c(=O)n5c(nc4c3)CCCCC5)n2)cc1`?
TDP1 cell CPT: 10µM*; HepG2 viability: -4%; IL1B secr inh: 0; TDP1 cell noCPT: 13µM*; ASM inhibitor: -15%; TGFb SMAD3 inh: -27%

Results for CCc1ccccc1Nc1nn2c(=O)c3ccc(C(=O)NC4CCC(C)CC4)cc3nc2s1 (stereo unspecified) ?
TDP1 cell CPT: inconclusive; HepG2 viability: -34%; TDP1 cell noCPT: 16µM*; TGFb SMAD3 inh: -10%
